# Test results published in the supplement of paper PMC13380429.
# Tests used:
# [1] = tested on: Vero E6 infected with SARS-CoV-2; assay: morphology score (similarity to uninfected cells); higher = more like uninfected cells; conditions: 24 h
# [2] = tested on: Vero E6 infected with SARS-CoV-2; assay: SARS-CoV-2 infection rate relative to infected DMSO; higher = more infection, active = 60 or less; conditions: 24 h
Structure (SMILES),morphology score [1],SARS-CoV-2 infection rate [2]
CCC(=O)N1CCOc2c(cc(-c3ccc(OC)c(OC)c3)cc2OC[C@H]2CCCN(C)C2)C1 (0.833333 µM),-0.0814,98.5% (inactive)
CCCC[C@]1(CC)CS(=O)(=O)c2cc(CNC(CC(=O)O)CC(=O)O)c(OC)cc2[C@@H](c2ccccc2)N1 (10 µM),0.0912,90.5% (inactive)
CCOc1ccc(Cc2cc([C@]34OC[C@](CO)(O3)[C@@H](O)[C@H](O)[C@H]4O)ccc2Cl)cc1 [ertugliflozin] (10 µM),-0.0565,107% (inactive)
O[C@@](Cc1nc(CC2(C(F)(F)F)CC2)c[nH]1)(c1ccc(-n2cccn2)cc1)C(F)(F)F (10 µM),0.03,112% (inactive)
C=C[C@](C)(O)CC[C@@H]1[C@@]2(C)CCCC(C)(C)[C@@H]2CC[C@@]1(C)O [sclareol] (10 µM),0.142,95.5% (inactive)
Cn1cnc([N+](=O)[O-])c1Sc1ncnc2[nH]cnc12 [azathioprine] (10 µM),0.172,95.5% (inactive)
COc1cc2c(cc1OC)CN(C(=O)[C@@H](NCc1ccncc1)C(C)(C)C)CC2 (10 µM),-0.115,105% (inactive)
C[n+]1ccccc1C=NO [pralidoxime] (10 µM),-0.226,116% (inactive)
CCCCNc1ncc2c(-c3ccc(CN4CCN(C)CC4)cc3)cn([C@H]3CC[C@H](O)CC3)c2n1 (10 µM),-0.164,119% (inactive)
CC1CCN(CC[C@H]2CCCN2S(=O)(=O)c2cccc(O)c2)CC1 (10 µM),0.0739,102% (inactive)
CC(C)OC(=O)C1=CN(C(=O)c2ccc(F)c(F)c2)CC(C)(C)c2c1[nH]c1ccccc21 (10 µM),0.0521,100% (inactive)
O=C(Nc1ccc(-c2ccncc2)cc1)N[C@H](CO)c1ccccc1 (0.833333 µM),0.489,94% (inactive)
CC(=O)Nc1ccc(C(=O)O)cc1 [acedoben] (10 µM),0.0304,102% (inactive)
CC1(CN)Cc2ccccc2C1 (10 µM),0.0351,112% (inactive)
CCCCC(=O)O[C@H]1CC[C@H]2[C@@H]3CCc4cc(O)ccc4[C@H]3CC[C@]12C (10 µM),-0.00932,89% (inactive)
C[C@@H](NC(=O)c1ncnc(N)c1Cl)c1ncc(C(=O)Nc2cc(C(F)(F)F)c(Cl)cn2)s1 (10 µM),-0.0506,108% (inactive)
CC(C)(C)NC(=O)N[C@H](C(=O)N1C[C@H]2[C@@H]([C@H]1C(=O)NC(CC1CCC1)C(=O)C(N)=O)C2(C)C)C(C)(C)C (stereo partly specified) [boceprevir] (10 µM),0.133,113% (inactive)
COC(c1ccccc1)(c1ccccc1)[C@H](Oc1nc(C)cc(C)n1)C(=O)O [ambrisentan] (10 µM),-0.0233,104% (inactive)
O=C(/C=C/c1ccc(O)c(O)c1)OCCc1ccccc1 [caffeic-acid-phenethyl-ester] (10 µM),-0.0125,79% (inactive)
N[C@H](Cc1ccccc1)C(=O)O [D-phenylalanine] (10 µM),0.0544,104% (inactive)

Structure (SMILES),morphology score [1],SARS-CoV-2 infection rate [2]
CCCCCCCCCCCCCCCCCCOP(=O)([O-])OC1CC[N+](C)(C)CC1 [perifosine] (10 µM),0.116,104% (inactive)
OCC(CO)N[C@H]1C[C@](O)(CO)[C@@H](O)[C@H](O)[C@H]1O [voglibose] (10 µM),-0.105,106% (inactive)
C=CCc1cccc(/C=N/NC(=O)CN2CCN(Cc3ccccc3)CC2)c1O (0.833333 µM),0.152,100% (inactive)
C=C(C)CN1CC[C@]23c4c5ccc(O)c4O[C@H]2c2[nH]c4ccccc4c2C[C@@]3(O)C1C5 (10 µM),0.0617,108% (inactive)
O=C(O)c1ccccc1O [salicylic-acid] (10 µM),0.0239,107% (inactive)
N#C/C(=C\c1cn(-c2ccccc2)c2ccccc12)C(=O)O (10 µM),-0.0582,99.5% (inactive)
CCN(CC)CCNC(=O)c1c(C)[nH]c(/C=C2\C(=O)Nc3ccc(F)cc32)c1C [sunitinib] (0.833333 µM),0.396,99% (inactive)
CCC1(C)CC(=O)NC(=O)C1 [bemegride] (10 µM),0.0851,95.5% (inactive)
O=C(c1ccc(F)c(F)c1Nc1ccc(I)cc1F)N1CC(O)([C@@H]2CCCCN2)C1 [cobimetinib] (0.833333 µM),-0.272,116% (inactive)
COC(=O)N/N=C/c1c[n+]([O-])c2ccccc2[n+]1[O-] [carbadox] (10 µM),0.227,85% (inactive)
Cc1cc(Nc2cc(C)c(C#N)c(N[C@@H](C)CCCC(C)(C)O)n2)n[nH]1 (10 µM),-0.0857,113% (inactive)
CCCCCCNC(=O)n1cc(F)c(=O)[nH]c1=O [carmofur] (0.833333 µM),0.222,96% (inactive)
CC1=C(/C=C/C(=C/C=C/C(C)=C/C(=O)O)c2ccc(C)cc2)C(C)(C)CCC1 (10 µM),0.171,106% (inactive)
CCc1c2c(nc3ccc(OC(=O)N4CCC(N5CCCCC5)CC4)cc13)-c1cc3c(c(=O)n1C2)COC(=O)[C@]3(O)CC [irinotecan] (0.833333 µM),-0.0173,98% (inactive)
CCOc1ccc(C(=O)OCCN(CC)CC)cc1 [parethoxycaine] (10 µM),0.157,108% (inactive)
CN1CCc2nc(C(=O)N[C@@H]3C[C@@H](C(=O)N(C)C)CC[C@@H]3NC(=O)C(=O)Nc3ccc(Cl)cn3)sc2C1 [edoxaban] (10 µM),0.0662,94.5% (inactive)
Cc1cc(=O)oc2c(C=O)c(O)ccc12 (10 µM),0.206,106% (inactive)
CC(C)(C)C#Cc1cc(N(C(=O)[C@H]2CC[C@H](C)CC2)[C@H]2CC[C@@H](O)CC2)c(C(=O)O)s1 (10 µM),-0.117,107% (inactive)
CCN(CC)CCOC(=O)C1(C2CCCCC2)CCCCC1 [dicycloverine] (10 µM),0.311,90% (inactive)
O=C(O)[C@@H]1C[C@@H](O)CN1 [L-hydroxyproline] (10 µM),0.203,101% (inactive)

Structure (SMILES),morphology score [1],SARS-CoV-2 infection rate [2]
N[C@H](C(=O)O)[C@H](O)c1ccc(O)c(O)c1 [droxidopa] (10 µM),-0.0971,122% (inactive)
Cc1oc(-c2ccccc2)nc1CCOc1ccc(CC2SC(=O)NC2=O)c2sccc12 (stereo unspecified) [edaglitazone] (10 µM),0.29,90.5% (inactive)
Cc1ccc(NCCCc2ccccc2)c(N)c1 [NFKB-activation-inhibitor-II] (10 µM),0.238,102% (inactive)
CCCC(=O)C1CCN(c2ncnc3c2CN(C(=O)c2ccc(-c4ccccc4)cc2)CC3)CC1 (10 µM),0.0512,104% (inactive)
O=C(Nc1ccc(Br)cc1)c1cc(Br)cc(Br)c1O [tribomsalan] (10 µM),0.043,106% (inactive)
CC(C)(C)n1nc(-c2cccc3ccccc23)c2c(N)ncnc21 [1-naphthyl-PP1] (0.833333 µM),0.129,96.5% (inactive)
COc1ccc2[nH]c([S+]([O-])Cc3ncc(C)c(OC)c3C)nc2c1 (stereo unspecified) [omeprazole-magnesium] (10 µM),-0.138,116% (inactive)
CN(C)CCOc1ccc(-c2nc(-c3ccncc3)c(-c3ccc4c(c3)CC/C4=N\O)[nH]2)cc1 (10 µM),-0.0571,96% (inactive)
C[C@]12COC(=O)C[C@@H]1CC[C@@H]1[C@@H]2CC[C@@]2(C)[C@H]1CC[C@]2(C)O [Oxandrolone] (10 µM),0.0356,112% (inactive)
CC(=O)Nc1ccccc1 [acetanilide] (10 µM),0.174,102% (inactive)
CC(=O)N[C@H]1[C@@H](O)[C@H](O)[C@@H](CO)O[C@@H]1O [N-acetylmannosamine] (10 µM),0.18,100% (inactive)
CSc1ccc2c(c1)[C@H](N1CCN(C)CC1)Cc1ccccc1S2 (racemic) [metitepine] (0.833333 µM),-0.0536,112% (inactive)
O=C(Nc1cc(Cl)cc(Cl)c1O)c1c(O)c(Cl)cc(Cl)c1Cl [oxyclozanide] (10 µM),0.0306,113% (inactive)
CC1=C(CC(=O)O)c2cc(F)ccc2/C1=C\c1ccc(S(C)(=O)=O)cc1 [exisulind] (10 µM),0.0955,109% (inactive)
N=C(N)S/C=C\C(=O)O (10 µM),0.101,108% (inactive)
CCN1CCN(Cc2ccc(Nc3ncc(F)c(-c4cc(F)c5nc(C)n(C(C)C)c5c4)n3)nc2)CC1 [abemaciclib] (10 µM),0.0416,107% (inactive)
Cc1cc(O)c2c(c1)C(=O)c1cc(O)cc(O)c1C2=O [emodin] (10 µM),0.146,106% (inactive)
Nc1ncnc2nc(-c3ccc(N4CCOCC4)nc3)cc(-c3cccc(Br)c3)c12 (10 µM),0.0544,108% (inactive)
